# Sampled rows, rich in hits. Any-hit rate of the full collection: about 15%.
# SARS PLpro yeast: qHTS of Yeast-based Assay for SARS-CoV PLP; S. cerevisiae expressing SARS-CoV PLpro, growth rescue; Potency, µM (series often up to 32.9 µM), without a hit: top-dose activity, positive = growth rescue, most hits filed as activators; actives 0.19% (n = 330,000); AID 485353, 2010; calls by dose curve; also: potency is read from the fitted curve at half-maximal effect; 0% is about no effect; nearly all actives have a fitted effect of over 55% in size
# Pf growth 48h: Primary qHTS for delayed death inhibitors of the malarial parasite plastid, 48 hour incubation; actives 5.9% (n = 310,000); P. falciparum luciferase growth in erythrocytes, 48 h; Potency, µM (doses to about 28.7 µM), inactives show top-dose activity change, negative = inhibition, actives largely listed as inhibitors; also: potency is read from the fitted curve at half-maximal effect; % is scaled to controls: 0 for no effect and ±100 for the full control effect
#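 Luminescence readout; reporter = integrated firefly luciferase in P. falciparum. RBC culture at 2% hematocrit, 0.1% parasitemia final, 37 C/5% CO2; decreased signal taken as growth inhibition.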
# HCMV antiviral: qHTS Assay for inhibitors of the human cytomegalovirus (HCMV); HFF cells, HCMV-luciferase reporter, 72 h; stronger effect = lower value; activity change, negative = inhibition, % at 57.5 µM; actives 4.5% (n = 410,000); in the data active = activity change below about -60%; inconclusive = no clear call, values can overlap the other calls; inactive = above about -39%; also: % is scaled to controls: 0 for no effect and ±100 for the full control effect
#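 Steps: HFFs plated, 16 h 37C; compounds added; HCMV-luciferase added to MOI 1 PFU/cell; 72 h 37C; OneGlo reagent, 5 min room temperature; luminescence read, normalized to controls.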
# Sm TGR block: qHTS Assay for the Inhibitors of Schistosoma Mansoni Peroxiredoxins; AID 485364, 2010; actives 3% (n = 360,000); Schistosoma mansoni thioredoxin glutathione reductase (TGR), Q962Y6; Potency, µM (highest dose often 114 µM), for inactives: at the top dose activity change, negative = inhibition, actives largely listed as inhibitors; purified TGR, DTNB reduction, TNB absorbance 405 nm; also: potency is read from the fitted curve at half-maximal effect; % is scaled to controls: 0 for no effect and ±100 for the full control effect; nearly all actives have a fitted effect of over 60% in size
#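 First, TGR (20 nM dispensed) and NADPH were mixed with compound. Second, a 15 min room-temperature incubation followed. Third, further NADPH and then DTNB were added to start the reaction. Finally, TNB absorbance was monitored kinetically.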
# HCV inhibitor: qHTS Assay for Inhibitors of Hepatitis C Virus (HCV) | actives 3.4% (n = 340,000) | AID 651820, 2012 | Huh7.5.1 HCVcc-Cre infection, luciferase reporter, 44 h | Potency, µM (series often up to 41.8 µM), for the others: at the highest dose activity change, negative = inhibition, hits mostly inhibitors; also: potency is read from the fitted curve at half-maximal effect; % is scaled to controls: 0 for no effect and ±100 for the full control effect
#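 After 44 h co-culture of compound, cells and HCVcc-Cre (~0.5 moi), substrate is added for 15 min at room temperature and luciferase measured over 15 sec. Cells were seeded at 1,000/well and pre-cultured 4 h.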
# Pf growth 96h: Primary qHTS for delayed death inhibitors of the malarial parasite plastid, 96 hour incubation; P. falciparum luciferase reporter growth, 96 h; actives 6.9% (n = 320,000); Potency, µM (highest dose often 28.7 µM), inactives show top-dose activity change, negative = inhibition, actives largely listed as inhibitors; AID 504834, 2011; also: potency is read from the fitted curve at half-maximal effect; % is scaled to controls: 0 for no effect and ±100 for the full control effect
#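 Erythrocytes infected with luciferase-expressing P. falciparum were dispensed at 2% hematocrit and 0.05% parasitemia (final), then incubated with compounds 96 hours at 37 C in 5% CO2. Luminescence after detection reagent addition reported growth.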
# * hit, by the source's call; ? = inconclusive; . = no result shown; ! = not confirmed by another sample; [ ] = dose if it differs, or a comment. Unless noted, calls follow the shape of the dose curve; as a rule, active = well fitted curve in the direction sought with a large enough effect; inconclusive = small, poorly fitted or top-dose-only effect, or another doubt; inactive = no such curve, though single readings can be large; an effect the other way counts as inactive or inconclusive.
SMILES,SARS PLpro yeast,Pf growth 48h,HCMV antiviral,Sm TGR block,HCV inhibitor,Pf growth 96h
CC(C)(C)c1ccc(C(=O)NCCOc2ccccc2)cc1,12%,131%,?,2%,-2%,9.3µM*
COC(=O)c1ccc(OCC2c3cc(OC)c(OC)cc3CCN2C(=O)Cc2ccc(OC)cc2)cc1 (configuration not stated),.,.,9,4%,.,.
COC(=O)c1cc(C)[nH]c2c(C)cc3nc4ccccc4c3c12,-4%,?,31,-16%,10µM*,?
O=c1c2ccccc2nc2n1CCCS2,1%,4%,9,6%,-12%,-2%
COc1ccc(CCNC(=O)COc2nsnc2N2CCOCC2)cc1OC,-1%,1.9µM*,-11,4%,11%,?
CCOc1ccc(-c2nnc(N(CC)C(=O)C3CCC3)s2)cc1,-18%,?,3,9%,?,6.6µM*
CC(C)Cn1c(/C=N/Nc2nc3ccccc3[nH]2)nc2ccccc21,-88%,3.7µM*,-97*,-22%,2.5µM*,0.47µM*
Cn1c(=NC(=O)c2ccco2)sc2ccccc21,-1%,63%,297,.,?,116%
CCOC(=O)n1c(=O)oc2cc(S(=O)(=O)N3CCCCC3)ccc21,-27%,?,18,-21%,2%,0.0029µM*
CN(C)c1ncnc2c1ccn2C1OC(CO)C(O)C1O (configuration not stated),.,.,-98*,.,?,.
Cc1cccc(C)c1NC(=O)CNC(=O)CNC(=O)Cc1cccc2ccccc12,-4%,-3%,-3,6.3µM*,5%,-10%
COc1ccc(-c2cc(C(=O)NCc3cccc(C(F)(F)F)c3)[nH]n2)c(C)c1,.,.,-12,.,.,.
CC(=O)N(Cc1cccnc1)c1nc2c(C)cc(C)cc2s1,.,.,?,-1%,.,.
Cc1ccc(CN(C(=O)COc2cccc([N+](=O)[O-])c2)c2ccccn2)cc1,.,.,-6,-1%,.,.
Cc1cccc(CN(C)C)c1OC(=O)N(C)C,-1%,19%,-6,20%,15%,5.9µM*
CC1(C(=O)NS(=O)(=O)c2ccccc2C(F)(F)F)CCN1C(=O)c1cccc(F)c1 (configuration not stated),.,.,-8,.,.,.
COc1ccc(Nc2ncc3c(n2)CC(c2ccccc2)CC3=O)cc1 (configuration not stated),-2%,?,-10,2%,?,?
Cc1ccc(S(=O)(=O)Nc2ccc3nc(N)sc3c2)cc1,6%,-12%,-89*,4%,13µM*,.
Cc1ccccc1CNC(=O)c1ccc(CS(=O)Cc2ccc(Cl)cc2)o1 (configuration not stated),.,.,13,-4%,.,.
CC(C)Cn1c(SCC(=O)N2CCCc3ccccc32)nc2ccccc2c1=O,0%,?,-19,10%,?,?
CS(=O)(=O)c1cnc(-c2ccccc2)nc1-c1ccccc1Cl,0%,-11%,48,3%,-13%,-16%
CCOC(=O)[C@]12CCCC=C1N(Cc1cccc3ccccc13)C(=O)[C@H](CC(=O)NCCCCc1ccccc1)C2,.,.,23,.,.,.
CC(=O)Nc1ccc(NC(=O)CCS(=O)(=O)c2ccc3c(c2)CC(=O)N3C)cc1,.,.,0,14%,.,.
COc1ccc(NC(=O)CSc2nc(-c3ccco3)nc3cc(=O)[nH]n23)cc1Cl,-6%,14%,0,?,14%,-15%
O=C(NC1CCN(Cc2ccc(Cl)cc2Cl)CC1)c1ccccc1,1%,-16%[0.00184 µM],-81*,6%,?,2.9µM*
CN(C)c1ccc(C(=O)n2nnc3ccccc32)cc1,-15%,27%,229,-17%,-5%,.
Cc1ccccc1OCC(=O)NCC(=O)N/N=C/c1ccc(Br)o1,-10%,0%,-27,0%,-8%,-26%

# Assay outcomes (PubChem)
